Assay results reported in PubChem BioAssay.
Calls of active or inactive are those of the source.

Legend:
[1] = binders of probe aFSTL3 on microarray, primary screen, stem cell growth factor project, biochemical, small-molecule microarray, fluorescence 635/667 (AID 1064); settings: higher = more signal;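 also: measures binding of the biotinylated anti-FSTL3 antibody to printed compounds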
[2] = binders from COS7 lysate, DM2A8 probe, primary screen, torsin A project, cell lysate, small-molecule microarray, fluorescence 635/667 (AID 1065); settings: higher = more signal, COS7 lysate expressing mutant human TOR1A
[3] = binders of probe aFGF2 on microarray, primary screen, stem cell growth factor project, biochemical, small-molecule microarray, fluorescence 635/667 (AID 1067); settings: higher = more signal;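 also: measures binding of biotinylated aFGF2 protein to printed compounds on slides; z-score merges feature fluorescence and signal-to-noise across triplicate slides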
[4] = binders of probe aFGF10 on microarray, primary screen, stem cell growth factor project, biochemical, small-molecule microarray, fluorescence 635/667 (AID 1071); settings: higher = more signal;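 also: score merges 667 nm spot intensity and signal to noise from triplicate slides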
[5] = biological target: Neurogenic locus notch homolog protein 2 (Homo sapiens) (UniProt Q04721); assay: Notch2 binders on small-molecule microarrays, primary screen, biochemical, small-molecule microarray, 635 nm fluorescence, stem cell growth factors (AID 1073); settings: Notch2 binding, higher = more signal
[6] = biological target: Pro-neuregulin-1, membrane-bound isoform (Homo sapiens) (UniProt Q02297); assay: NRG1 binders on small-molecule microarrays, primary screen, psychiatric disease protein project, biochemical, small-molecule microarray, fluorescence 635/667 (AID 1075); settings: NRG1 binding, 635 nm fluorescence, higher = more signal;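 also: score combines 667 nm spot fluorescence with signal to noise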
[7] = test system: Neuregulin-1 EGF-like domain; assay: binders of neuregulin-1 EGF-like domain, primary screen, biochemical, small-molecule microarray, 635 nm fluorescence (AID 1081); settings: small-molecule microarray binding, higher = more signal;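 also: binding of the protein to compounds printed on small-molecule microarray slides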
[8] = FRG1 promoter luciferase signal modulators, primary screen, FRG1 inhibition for FSHD, cell-based, C2C12 myotubes, firefly/Renilla luciferase, luminescence (AID 1084); settings: higher = more signal, called active from +8 up or from −8 down
[9] = binders of probe aFST on microarray, primary screen, stem cell growth factor project, biochemical, small-molecule microarray, fluorescence 635/667 (AID 1086); settings: higher = more signal;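 also: score merges 667 nm fluorescence with signal-to-noise of each printed compound spot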
[10] = binders of probe aHhip on microarray, primary screen, stem cell growth factor project, biochemical, small-molecule microarray, fluorescence 635/667 (AID 1087); settings: higher = more signal;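 also: score merges spot fluorescence at 667nm with spot signal to noise ratio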
[11] = test system: PRMT1 (protein arginine N-methyltransferase 1); assay: PRMT1 binders on small-molecule microarrays, primary screen, biochemical, small-molecule microarray, 635 nm fluorescence (AID 1088); settings: small-molecule microarray binding, higher = more signal;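 also: binding of Prmt1 protein to compounds spotted on small-molecule microarray slides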
[12] = yeast growth modulation, basal conditions, primary screen, YJM789 clinical isolate, OD600, 24 h (AID 1089);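 also: growth of clinical yeast isolate S. cerevisiae YJM 789 seeded 1000 cells per well; test concentration not given here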; settings: S. cerevisiae YJM789 growth, higher = more signal, called active from +8 up or from −8 down
[13] = fission yeast growth modulation, primary screen, strain 972, OD600, 24 h, no modulator (AID 1090);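 also: basal condition with compound alone and no growth modifier present; test concentration not given here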; settings: S. pombe 972 growth, higher = more signal, called active from +8 up or from −8 down
[14] = S. cerevisiae growth modulation with rapamycin, primary screen, strain BY4716, OD600, 96 h (AID 1091); settings: higher = more signal, called active from +8 up or from −8 down; also: test concentration not given here
[15] = biological target: Torsin-1A-interacting protein 2 (Homo sapiens) (UniProt Q8NFQ8); assay: LULL1 binders on small-molecule microarray, primary screen, cell lysate, human LULL1 lysate, 635/667 nm fluorescence (AID 1092); settings: hLULL1 lysate binding, 635 nm fluorescence, higher = more signal;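 also: probe is lysate of COS7 cells overexpressing human LULL1; score merges per-feature 667 nm fluorescence with signal-to-noise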
[16] = E. coli growth modulation, two-sided OD650, primary screen, E. coli filamentation project, strain DRC41, 24 h (AID 1093); settings: OD650, 24 h, higher = more signal, called active from +8 up or from −8 down;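 also: MC1000 strain lacking acrAB efflux and sulA so SOS filamentation is blocked; test concentration not given here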
[17] = small-molecule microarray binders of probe aLefty2, primary screen, biochemical, biotinylated probe, 635/667 nm fluorescence (AID 1094); settings: higher = more signal;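 also: score merges spot fluorescence near 667 nm with spot signal-to-noise ratio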
[18] = test system: Noggin (protein binding on small-molecule microarray); assay: Noggin binders on small-molecule microarray, primary screen, biochemical, 635/667 nm fluorescence (AID 1095); settings: 635 nm fluorescence, higher = more signal;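 also: score merges 667 nm feature fluorescence with signal to noise over triplicate slides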
[19] = biological target: Neurogenic locus notch homolog protein 3 (Homo sapiens) (UniProt Q9UM47); assay: NOTCH3 binders on small-molecule microarray, primary screen, biochemical, 635/667 nm fluorescence (AID 1096); settings: NOTCH3 binding, 635 nm fluorescence, higher = more signal
[20] = small-molecule microarray binders of probe aEGFR, primary screen, biochemical, biotinylated probe, 635/667 nm fluorescence (AID 1097); settings: higher = more signal;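 also: probe is a biotinylated anti-EGFR antibody binding compounds printed on slides; score combines fluorescence near 667 nm and signal to noise of each spot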

Pro-neuregulin-1, membrane-bound isoform (Homo sapiens), sequence (Q02297 whole entry, looked up, the tested form may be a part, canonical isoform): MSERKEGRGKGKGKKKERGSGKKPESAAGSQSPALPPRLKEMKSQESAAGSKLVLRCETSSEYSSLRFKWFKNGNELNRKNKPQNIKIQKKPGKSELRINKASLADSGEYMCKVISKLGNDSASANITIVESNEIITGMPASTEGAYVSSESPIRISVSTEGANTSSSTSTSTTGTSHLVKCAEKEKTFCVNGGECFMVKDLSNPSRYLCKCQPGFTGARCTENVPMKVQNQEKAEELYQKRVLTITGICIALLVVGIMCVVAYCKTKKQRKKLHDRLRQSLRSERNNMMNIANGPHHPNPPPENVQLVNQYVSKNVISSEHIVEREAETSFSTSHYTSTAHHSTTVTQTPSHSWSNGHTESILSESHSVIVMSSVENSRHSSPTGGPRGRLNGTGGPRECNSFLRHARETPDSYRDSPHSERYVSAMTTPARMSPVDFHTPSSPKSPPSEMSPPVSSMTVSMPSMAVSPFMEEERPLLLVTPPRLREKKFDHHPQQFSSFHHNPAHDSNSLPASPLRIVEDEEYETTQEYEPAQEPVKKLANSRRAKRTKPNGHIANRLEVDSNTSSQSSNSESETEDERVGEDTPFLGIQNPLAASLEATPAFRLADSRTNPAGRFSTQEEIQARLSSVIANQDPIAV
Neurogenic locus notch homolog protein 2 (Homo sapiens), sequence (Q04721 whole entry, looked up, canonical isoform): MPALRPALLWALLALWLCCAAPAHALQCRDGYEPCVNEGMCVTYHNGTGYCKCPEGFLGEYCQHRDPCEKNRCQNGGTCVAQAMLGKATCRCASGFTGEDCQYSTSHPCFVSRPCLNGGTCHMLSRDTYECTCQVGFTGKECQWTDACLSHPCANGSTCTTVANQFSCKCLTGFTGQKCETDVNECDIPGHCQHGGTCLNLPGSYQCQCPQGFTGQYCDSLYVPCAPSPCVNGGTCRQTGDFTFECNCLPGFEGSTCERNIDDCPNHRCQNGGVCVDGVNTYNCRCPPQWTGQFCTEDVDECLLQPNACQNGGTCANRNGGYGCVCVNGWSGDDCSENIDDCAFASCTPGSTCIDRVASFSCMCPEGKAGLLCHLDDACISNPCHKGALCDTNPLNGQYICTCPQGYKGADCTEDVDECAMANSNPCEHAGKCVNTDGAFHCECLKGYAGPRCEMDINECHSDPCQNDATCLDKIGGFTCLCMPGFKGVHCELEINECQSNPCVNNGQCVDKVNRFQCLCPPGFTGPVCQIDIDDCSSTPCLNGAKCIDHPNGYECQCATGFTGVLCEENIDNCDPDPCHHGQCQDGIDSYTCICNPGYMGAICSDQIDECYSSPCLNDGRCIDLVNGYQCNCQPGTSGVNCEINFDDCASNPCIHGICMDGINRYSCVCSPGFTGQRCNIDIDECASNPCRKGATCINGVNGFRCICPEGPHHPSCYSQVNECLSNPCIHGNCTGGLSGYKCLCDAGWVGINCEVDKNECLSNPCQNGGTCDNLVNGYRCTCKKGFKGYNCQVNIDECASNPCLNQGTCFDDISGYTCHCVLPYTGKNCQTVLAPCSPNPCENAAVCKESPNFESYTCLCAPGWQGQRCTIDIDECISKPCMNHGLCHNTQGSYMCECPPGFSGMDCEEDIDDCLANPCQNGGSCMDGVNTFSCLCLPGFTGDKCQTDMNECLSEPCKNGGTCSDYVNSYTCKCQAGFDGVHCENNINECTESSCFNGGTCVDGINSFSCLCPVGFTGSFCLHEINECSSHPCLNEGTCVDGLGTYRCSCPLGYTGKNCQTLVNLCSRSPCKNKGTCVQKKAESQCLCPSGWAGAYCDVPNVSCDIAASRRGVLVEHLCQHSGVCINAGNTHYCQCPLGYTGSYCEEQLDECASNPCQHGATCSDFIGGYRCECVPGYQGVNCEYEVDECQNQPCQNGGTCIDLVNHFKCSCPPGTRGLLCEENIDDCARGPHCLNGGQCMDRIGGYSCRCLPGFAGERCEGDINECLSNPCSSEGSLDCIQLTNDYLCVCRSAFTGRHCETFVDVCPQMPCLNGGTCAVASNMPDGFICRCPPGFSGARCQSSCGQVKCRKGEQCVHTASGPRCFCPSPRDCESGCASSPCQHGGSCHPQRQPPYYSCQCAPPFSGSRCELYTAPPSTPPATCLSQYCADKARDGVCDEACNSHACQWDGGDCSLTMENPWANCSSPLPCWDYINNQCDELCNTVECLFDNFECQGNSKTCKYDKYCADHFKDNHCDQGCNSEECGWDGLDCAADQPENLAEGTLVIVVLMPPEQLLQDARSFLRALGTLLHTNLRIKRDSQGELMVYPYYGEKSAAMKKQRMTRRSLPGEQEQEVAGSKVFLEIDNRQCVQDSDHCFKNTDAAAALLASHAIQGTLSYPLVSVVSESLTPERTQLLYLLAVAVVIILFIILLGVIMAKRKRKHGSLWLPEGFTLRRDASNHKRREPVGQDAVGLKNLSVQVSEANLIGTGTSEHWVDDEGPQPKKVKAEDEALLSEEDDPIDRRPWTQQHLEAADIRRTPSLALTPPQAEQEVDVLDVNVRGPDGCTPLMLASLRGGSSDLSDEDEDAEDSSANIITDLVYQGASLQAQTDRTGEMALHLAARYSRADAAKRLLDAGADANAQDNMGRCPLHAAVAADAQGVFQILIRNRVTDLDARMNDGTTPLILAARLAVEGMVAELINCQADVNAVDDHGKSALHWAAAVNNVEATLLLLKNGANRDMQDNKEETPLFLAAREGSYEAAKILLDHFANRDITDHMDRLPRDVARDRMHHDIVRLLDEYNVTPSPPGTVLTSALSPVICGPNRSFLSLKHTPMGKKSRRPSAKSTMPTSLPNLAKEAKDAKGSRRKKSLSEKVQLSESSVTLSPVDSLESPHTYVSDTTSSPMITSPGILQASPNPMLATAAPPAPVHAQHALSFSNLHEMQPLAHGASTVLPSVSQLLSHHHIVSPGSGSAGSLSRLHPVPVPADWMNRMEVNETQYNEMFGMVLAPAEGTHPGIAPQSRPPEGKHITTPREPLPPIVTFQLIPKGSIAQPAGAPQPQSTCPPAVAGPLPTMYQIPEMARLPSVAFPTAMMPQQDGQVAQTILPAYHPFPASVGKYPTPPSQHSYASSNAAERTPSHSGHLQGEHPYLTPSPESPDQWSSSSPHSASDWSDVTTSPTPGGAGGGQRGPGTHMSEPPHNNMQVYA
Torsin-1A-interacting protein 2 (Homo sapiens), sequence (Q8NFQ8 whole entry, looked up): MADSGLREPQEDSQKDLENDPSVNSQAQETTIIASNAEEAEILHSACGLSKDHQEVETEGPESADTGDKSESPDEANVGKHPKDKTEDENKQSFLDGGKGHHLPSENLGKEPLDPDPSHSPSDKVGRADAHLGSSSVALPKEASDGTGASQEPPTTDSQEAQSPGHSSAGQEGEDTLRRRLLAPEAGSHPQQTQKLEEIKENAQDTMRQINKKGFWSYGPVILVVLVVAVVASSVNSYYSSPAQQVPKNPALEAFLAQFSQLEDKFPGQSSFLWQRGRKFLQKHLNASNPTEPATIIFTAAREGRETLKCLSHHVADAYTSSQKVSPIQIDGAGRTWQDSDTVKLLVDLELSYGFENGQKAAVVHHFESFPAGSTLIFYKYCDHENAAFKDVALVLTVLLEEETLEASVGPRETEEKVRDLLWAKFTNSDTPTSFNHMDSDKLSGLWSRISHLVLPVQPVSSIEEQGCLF

Structure (SMILES): COc1ccc(O[C@@H]2[C@H](O)CO[C@H]2C=Cc2ccccc2)cc1
- composite z-score [1]: -0.323
- composite z-score [2]: 0.26
- composite z-score [3]: -0.113
- composite z-score [4]: 0.649
- composite z-score [5]: -0.625
- composite z-score [6]: 0.0515
- composite z-score [7]: -0.839
- z-score [8]: -1.39 (inactive)
- composite z-score [9]: -0.367
- composite z-score [10]: -0.0994
- composite z-score [11]: 0.619
- z-score [12]: -2.63 (inactive)
- z-score [13]: -3.17 (inactive)
- z-score [14]: -0.856 (inactive)
- composite z-score [15]: 0.108
- z-score [16]: 0.473 (inactive)
- composite z-score [17]: -0.214
- composite z-score [18]: 0.146
- composite z-score [19]: -0.167
- composite z-score [20]: -0.148

Structure (SMILES): C=CC[C@@H]1C=C[C@H](ON=C(C)CCC(=O)OC[C@H]2O[C@H](c3ccccc3)C=C[C@@H]2Oc2ccc(OC)cc2)[C@@H](CO)O1
- composite z-score [1]: -0.409
- composite z-score [2]: -0.324
- composite z-score [3]: -0.163
- composite z-score [4]: 0.13
- composite z-score [5]: -1.06
- composite z-score [6]: 0.372
- composite z-score [7]: 0.215
- z-score [8]: 0.403 (inactive)
- composite z-score [9]: -0.303
- composite z-score [10]: -0.147
- composite z-score [11]: 0.12
- z-score [12]: 0.0343 (inactive)
- z-score [13]: -0.212 (inactive)
- z-score [14]: 0.261 (inactive)
- composite z-score [15]: -0.177
- z-score [16]: 0.358 (inactive)
- composite z-score [17]: -0.209
- composite z-score [18]: 0.185
- composite z-score [19]: -1.3
- composite z-score [20]: -0.172

Structure (SMILES): CCOC(=O)[C@H](Cc1ccccc1)NC(=O)CCC1CC(OC(=O)NCc2cccc3ccccc23)CC2(CCCC(COC(=O)NCC(c3ccccc3)c3ccccc3)O2)O1 (stereo not given in full)
- composite z-score [1]: -0.222
- composite z-score [2]: 0.578
- composite z-score [3]: -0.0753
- composite z-score [4]: 0.326
- composite z-score [5]: 0.928
- composite z-score [6]: 0.301
- composite z-score [7]: 1.04
- z-score [8]: 0.631 (inactive)
- composite z-score [9]: 0.329
- composite z-score [10]: -0.169
- composite z-score [11]: 1.5
- z-score [12]: -0.803 (inactive)
- z-score [13]: -0.463 (inactive)
- z-score [14]: -1.07 (inactive)
- composite z-score [15]: 1.17
- z-score [16]: -1.09 (inactive)
- composite z-score [17]: -0.147
- composite z-score [18]: 0.504
- composite z-score [19]: 0.851
- composite z-score [20]: 0.0117

Structure (SMILES): COC(=O)[C@H](C)NC(=O)CCC1CC(OC(=O)NCc2ccc3c(c2)OCO3)CC2(CCCC(COC(=O)NCC3CCCCC3)O2)O1 (stereo not given in full)
- composite z-score [1]: -0.632
- composite z-score [2]: 0.0369
- composite z-score [3]: -0.0158
- composite z-score [4]: 0.847
- composite z-score [5]: 1.08
- composite z-score [6]: 0.586
- composite z-score [7]: 1.18
- z-score [8]: 0.0762 (inactive)
- composite z-score [9]: 0.315
- composite z-score [10]: 0.231
- composite z-score [11]: 1.46
- z-score [12]: 0.147 (inactive)
- z-score [13]: 0.803 (inactive)
- z-score [14]: 1.45 (inactive)
- composite z-score [15]: 2.28
- z-score [16]: -0.0678 (inactive)
- composite z-score [17]: -0.0576
- composite z-score [18]: 1.1
- composite z-score [19]: 1.1
- composite z-score [20]: -0.0139

Structure (SMILES): CC(CCN1CCCc2nc(C)c(C)cc21)=NOC(C)CN1CCCCc2nc(C)c(C)cc21 (stereo not given)
- composite z-score [1]: -0.213
- composite z-score [2]: 0.854
- composite z-score [3]: 0.0766
- composite z-score [4]: 0.644
- composite z-score [5]: 1.51
- composite z-score [6]: 0.303
- composite z-score [7]: 1.13
- z-score [8]: 1.21 (inactive)
- composite z-score [9]: 1.09
- composite z-score [10]: 0.815
- composite z-score [11]: 1.49
- z-score [12]: -0.415 (inactive)
- z-score [13]: 0.435 (inactive)
- z-score [14]: 0.837 (inactive)
- composite z-score [15]: 1.22
- z-score [16]: 0.597 (inactive)
- composite z-score [17]: 0.0012
- composite z-score [18]: 0.923
- composite z-score [19]: 1.08
- composite z-score [20]: 0.406
